The whole screen tested about 38,000 compounds, of which about 1,200 (3.2%) showed an effect of 50% or more. The median lay at about -58%. What follows is part of a selection rich in strong results, with near analogues and random picks from the rest.
Test system: Plasmodium falciparum
Assay: Calibr Malaria Delayed Death Assay SOP
Type: functional, organism-based
Set-up: scale not given: in the data most compounds retested in dose-response had high values
Details: concentration 4.99e-06 (unit not given; other assays of the set use mol/L)

SMILES | Percent Effect [%]
Cc1cccc2c1OCCCC2NCc1nnc2n1CCCCC2 (centres undefined) | -75.07
CC(Nc1nc(-c2ccncc2)nc2c1CCNC2)c1ccccc1 (centres undefined) | 70.67
CC(C)NC(=O)c1noc2c1CN(Cc1cnn(C)c1)CC2 | -77.7
O=S(=O)(Cc1ccc(F)cc1)NCCc1nnc2n1CCC2 | -62.4
Cc1csc(CN(C)C(C)C(=O)N2CCc3ccccc3C2)n1 (centres undefined) | -122.6
Cc1ccc(CCNC(=O)CC2COCCN2S(=O)(=O)N(C)C)o1 (centres undefined) | -12.87
COc1ccccc1C1(CNc2ncc(S(N)(=O)=O)s2)CC1 | -83.98
Cc1cc(CC(=O)NC2CCCN(c3ccccc3Cl)C2=O)n[nH]1 (centres undefined) | -141.2
Cc1ccccc1CC1(C(=O)O)CCCN(c2ncnc3[nH]ccc23)C1 (centres undefined) | -4.529
CCOC(C)c1nccn1CCC(=O)Nc1cc(C)on1 (centres undefined) | -31.31
NC(=O)C1CN(Cc2c(O)ccc3oc4c(c23)CCCC4)CCO1 (centres undefined) | -24.38
CC(C)C(=O)N1CCN(CC(O)c2cc(Cl)ccc2Cl)CC1 (centres undefined) | -47.78
O=C(O)C(F)(F)F.O=C(O)C(F)(F)F.O=S1(=O)c2ccccc2C2(CCN(Cc3cccnc3)C2)N1CC1CC1 (centres undefined) | -8.635
Cc1ccc(-n2cc(CN3CCOCC(CN(C)C)C3)cn2)cc1C (centres undefined) | 38.47
COCC1CC2(CCN(Cc3ccc(C)o3)CC2)CN1C(C)C.O=C(O)C(F)(F)F.O=C(O)C(F)(F)F (centres undefined) | 34.42
CCNS(=O)(=O)c1cccc(CSC)c1 | -125.2
CCCc1cc(CNC(=O)Cc2cc(C)no2)on1 | -176
CC(=O)N1CCN(CCNS(=O)(=O)c2cccc(F)c2)CC1 | -79.38
O=C1COC2(CCN(C(=O)[C@H]3CCCO3)CC2)CN1Cc1ccccn1 | -79.26
Fc1ccc2c(c1)C1(CCNCC1)CC2OCC1CC1 (centres undefined) | 69.13
CN1CCC(N(C)C(=O)Nc2ccc(Cl)cc2)CC1 | -68.4
Cc1nccn1-c1ccc(=O)n(CCNC(=O)c2ccccn2)n1 | -133.3
CN(Cc1ccco1)C[C@H]1OC[C@@H]2CCN(Cc3ccccn3)C[C@@H]21.O=C(O)C(F)(F)F.O=C(O)C(F)(F)F.O=C(O)C(F)(F)F | 70.31

SMILES | Percent Effect [%]
CC(NCCCN1CCCC1=O)c1ccc(F)cc1N(C)C (centres undefined) | -66.62
CCN(C(=O)COC)C(c1ccc(Cl)cc1)c1ccccn1 (centres undefined) | -96.63
CNC(=O)CCN1CCCC1c1ccccc1Br (centres undefined) | -26.77
O=C1[C@H]2CC[C@H](CN(c3ncnc4ccsc34)C2)N1CC1CC1 | -91.86
Fc1ccc2[nH]c(C3CCCN3Cc3c[nH]cn3)nc2c1 (centres undefined) | 80.29
O=C(c1ccnc(CC2COc3ccccc3C2)c1)N1CCCC1 (centres undefined) | -41.96
CN(C)CC(C)(C)CN1CCC(c2ccnc(-c3cccc(O)c3)c2)C1 (centres undefined) | 69.12
COc1ccc(Cl)cc1-c1nc(N)nc(N(C)C)n1 | -104.8
CO[C@@H]1CC[C@H]2[C@H]1OCCN2Cc1ccccn1.O=C(O)C(F)(F)F.O=C(O)C(F)(F)F | -69.16
CC(NC(=O)c1cccs1)(C(N)=O)c1cccc(C(F)(F)F)c1 (centres undefined) | -110.1
O=C(Nc1cccc(OCC(F)F)n1)c1ccncc1F | -156.1
CCc1ncc2c(n1)CN(Cc1nc(-c3cccs3)no1)CC2 | -24.12
CC(C)n1c2ccccc2c2c1cc(C(=O)O)n2C(=O)N(C)C | -103.4
CN(Cc1cncnc1)[C@@H]1CN(Cc2ccco2)C[C@@H]2CCCO[C@@H]21.O=C(O)C(F)(F)F.O=C(O)C(F)(F)F | -10.65
N#Cc1cc(C#N)c(SCC(=O)Nc2ccc(F)cc2)nc1N | 66.77
O=C(O)C(F)(F)F.O=C(O)C(F)(F)F.O=C(O)C(F)(F)F.O=C(c1ccncc1)N1CCN(Cc2cccnc2)c2ncccc2C1 | -102.4
CC1CCN(CCNC(=O)c2ccn(-c3ccc(F)cc3)n2)CC1 | 59.32
O=C(CN(Cc1ccco1)C1CC1)Nc1ccc(Br)cn1 | -177.6
Cc1ccc(S(=O)(=O)NCCCN2CCC(O)CC2)cc1Cl | 19.72
COc1ccc(C(C)NCc2scnc2C)cc1Cn1cccn1 (centres undefined) | -18.73
O=c1[nH]cnc2[nH]c(N3CCCCC3)nc12 | -26.61
COCCO[C@@H]1CCN(C(=O)c2occc2C)[C@H]1Cc1cnn(C)c1 | -35.95
O=C(CCc1nnc2ccccn2c1=O)NCc1ccco1 | -46.43

SMILES | Percent Effect [%]
CC(C(=O)Nc1ccc(N2CCCCC2)nc1)n1ccnc1 (centres undefined) | -81.15
COCCN1CCC(NCc2cccc(C)c2)C1 (centres undefined) | -16.89
Fc1cccc(N2CCCC3(CN(Cc4nccs4)CCO3)C2)c1.O=C(O)C(F)(F)F.O=C(O)C(F)(F)F (centres undefined) | -4.725
Cn1cnc(S(=O)(=O)N2CC3(CCN(c4ccccc4)C3)C2)c1.O=C(O)C(F)(F)F | 1.109
CN(CCCC1CCCO1)C(=O)c1cccc(C#N)c1 (centres undefined) | -170.6
CC(C)N(C)[C@@H]1CCN(S(C)(=O)=O)[C@H]1Cc1ccccc1 | 53.16
Cc1cccc(N2CC[C@H]3CO[C@H](CN(C)Cc4ccco4)[C@H]3C2)n1 | 48.83
COc1ncccc1CNC(=O)C1=NN(c2ccccc2)C(=O)CN1 | -51.2
Cc1ccc(N2CC[C@H](OCC3CC3)[C@@H]2Cc2cccnc2)nn1.O=C(O)C(F)(F)F | -86.08
COc1c(C)cnc(CN2CCn3c(nnc3C3CC3)C2)c1C | -38.06
COc1cc(C)ccc1OCCN1CC[C@@]2(O)CCNC[C@H]2C1 | -90.26
Cc1cc(C(=O)N(CCN(C)C)Cc2ccc(Cl)cc2)no1 | 51.61
Cc1cnn(CC2CN(Cc3nnc(C4CC4)n3C)CCO2)c1 (centres undefined) | -158.8
COc1cccc(CNc2ccc(F)c(Cl)c2)c1O | -125.4
CC(CNS(=O)(=O)c1cccc(Cl)c1)N1CCN(C)CC1 (centres undefined) | 77.12
COCCN1C[C@@H]2[C@@H](OC)CCN(Cc3ccc(C)o3)[C@@H]2C1.O=C(O)C(F)(F)F.O=C(O)C(F)(F)F | 3.217
N#Cc1ccc(CNC(=O)NC2CCN(c3ncccn3)CC2)cc1 | -82.81
Cc1ccc(C)c(OCCN(C)C(=O)CCc2cn[nH]c2)c1 | -90.4
CC(C)n1c2ccccc2c2c1cc(C(=O)NC1CC1)n2C(=O)N(C)C | -14.52
Cn1cnc2c1CCN(Cc1ccc(Cl)c3cccnc13)C2 | -32.7
CCn1nccc1CNc1[nH]cnc2nncc1-2 | -100.3
CCCSc1nn(CCN(C)C)c2nc3sc(C)c(CC)c3c(=O)n12 | 46.83
Oc1cccc(-c2cc(C3CCN(Cc4cncnc4)C3)ccn2)c1 (centres undefined) | -16.47

SMILES | Percent Effect [%]
O=C1CC(c2ccc(F)cc2)c2cnn(C3CCCC3)c2N1 (centres undefined) | -115.7
Cc1ccc(C)c(-n2ncc(C(=O)NCC3COC(C)(C)O3)c2N)c1 (centres undefined) | -97.45
CC1N(c2cnn(C)c2)C(=O)COC12CCN(CC1CC1)CC2.O=C(O)C(F)(F)F (centres undefined) | -75.35
CC(C)c1n[nH]c(C2CN(C(=O)c3cc(C(N)=O)cs3)CCO2)n1 (centres undefined) | -7.804
CC(C)NC(=O)N1CC[C@@H]2CN(S(C)(=O)=O)CCO[C@@H]2C1 | -58.18
Cc1ncc(CNCC(C)O)c2cc(C(=O)c3ccc(Br)cc3)oc12.Cl (centres undefined) | 8.12
CCCn1cc(NC(=O)c2ccncc2)ccc1=O | -98.41
Cl.c1cc(CNCc2ccnc(N3CCOCC3)c2)c2c(c1)OCO2 | -34.78
CC(O)(CN1CCC(O)CC1)c1cccc(C(F)(F)F)c1 (centres undefined) | 56.04
CNC(=O)c1ccc(CNC(=O)c2ccc(Cl)cc2F)cc1 | -28.69
CCN1CCC2(CC1)CC(COC)N(Cc1csc(C)n1)C2.O=C(O)C(F)(F)F.O=C(O)C(F)(F)F (centres undefined) | -25.47
COC(=O)NCC(=O)N1CCCC1c1nc(-c2ccccc2F)c[nH]1 (centres undefined) | -22.14
O=C(COc1coc(CN2CCCC2)cc1=O)Nc1ccc(Cl)c(Cl)c1 | -65.99
Cc1cccc(CN2CCC(NS(C)(=O)=O)CC2)n1 | -83.22
COCc1n[nH]/c(=N/C(=O)COc2cnc(C)cc2O)s1 | -11.35
CCOc1ccc2[nH]c(=O)c(CN3CCN(S(N)(=O)=O)CC3)cc2c1 | -148.7
COC(=O)c1cnn(-c2cc(Oc3cccc(C)c3)ncn2)c1N | -10.04
Cc1ccc2c(c1)N(C(=O)c1c[nH]c(C)cc1=O)CC(C)O2 (centres undefined) | -44.94
COC(=O)c1cc(OC)c(OC)cc1NCc1c(C)noc1C | -119.4
N#Cc1cccc(CN2CC[C@@H]3CN(c4ncccn4)CCO[C@@H]3C2)c1.O=C(O)C(F)(F)F | -75.88

Source: ChEMBL document CHEMBL3988442, “University of Dundee, Small-Polar-MMV Screening Library” (2021)
